Drawing on PMC5540273 (PLoS ONE, 2017), this text covers Kd for seven molecules.
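Further: kd values determined as follow-up on hits from a single-replicate KINOMEscan panel screen.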

One experiment concerns CSNK1A1.
For orientation: Kd means the equilibrium constant for the complex coming apart. A low value points to a tighter complex. With `Fc1ccc(-c2ncn(CCCNCc3ccccc3)c2-c2ccncc2)cc1`, the dissociation constant (Kd) is 210 nM. On the same count and under the same terms, for `CCc1nc(-c2cccc(C)c2)c(-c2ccnc(NC(=O)c3ccccc3)c2)s1` the value was 1400 nM. `CN1CCC(n2cnc(-c3ccc(F)cc3)c2-c2ccnc(NC3CCNCC3)n2)CC1` [SB-229482]: binding was characterised by a dissociation constant (Kd) of 160 nM.

With `CC(C)N1CCC(n2cnc(-c3ccc(F)cc3)c2-c2ccnc(N)n2)CC1` [SB-223132], the equilibrium dissociation constant (Kd) came to 59 nM. Same read-out and setting: for `Nc1nc(-c2ccccn2)c(-c2ccnc3ccccc23)s1` [GW548057] the value was 1200 nM; for `CNc1nccc(-c2c(-c3ccc(F)cc3)ncn2C2CCN(C)CC2)n1` [SB-222903], 24 nM.

The next experiment concerns CSNK1D.
The molecule `Fc1ccc(-c2ncn(CCCNCc3ccccc3)c2-c2ccncc2)cc1` registered a Kd of 47 nM. Same read-out and setting: then `FC(F)(F)c1cc(Nc2nccc(-c3c(-c4ccc(Cl)cc4)nn4ncccc34)n2)ccc1Cl` [GW829351], with 2200 nM. Regarding `CCc1nc(-c2cccc(C)c2)c(-c2ccnc(NC(=O)c3ccccc3)c2)s1`, the Kd came out at 690 nM. `CN1CCC(n2cnc(-c3ccc(F)cc3)c2-c2ccnc(NC3CCNCC3)n2)CC1` [SB-229482] yielded a dissociation constant Kd of 89 nM. Take `CC(C)N1CCC(n2cnc(-c3ccc(F)cc3)c2-c2ccnc(N)n2)CC1` [SB-223132]: binding was characterised by a dissociation constant (Kd) of 39 nM.

`Nc1nc(-c2ccccn2)c(-c2ccnc3ccccc23)s1` [GW548057] gave a Kd of 1800 nM.

Take `CNc1nccc(-c2c(-c3ccc(F)cc3)ncn2C2CCN(C)CC2)n1` [SB-222903]: the equilibrium dissociation constant (Kd) came out at 5.7 nM.
